High-throughput results deposited in PubChem BioAssay by National Center for Advancing Translational Sciences (NCATS).
Shiga inhibitor – Shiga toxin inhibition; Vero cells, Shiga toxin protein synthesis inhibition reporter; inhibition, % at 38.7 µM; hit rate 9.2% among 290,000; in the data active means inhibition mostly above about 28%, no sharp cut-off; inactive means mostly below about 43%
Cycloheximide cs – counter-screen for Shiga toxin inhibitors: cycloheximide protein synthesis inhibition | max response, % | cell reporter, cycloheximide protein synthesis inhibition counterscreen | hit rate 12% among 300,000 | AID 2314; in the data active means max response mostly above about 13%, no sharp cut-off; inactive means mostly below about 14%; further: read at 38.3 µM for the half of the compounds with a filed dose
Marburg entry inh – inhibitors of Marburg virus binding or cell entry. Marburg virus pseudotyped entry inhibition, cell reporter. Potency, µM (top dose mostly 37.8 µM), most hits filed as inhibitors. hit rate 1.8% among 300,000. AID 540276; calls by dose curve; tested in HEK293 cells
Pf growth 48h – inhibits P. falciparum growth in the first generation, 48 h. P. falciparum luciferase growth in erythrocytes, 48 h. Potency, µM (titrated, usually from 28.7 µM), actives largely listed as inhibitors. hit rate 5.9% among 310,000. AID 504832
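Here the parasites carry a stable luciferase gene and grow inside erythrocytes in Albumax-based RPMI medium with compound for one erythrocytic cycle. Activity is scored as loss of luminescent signal.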
Pf growth 96h – P. falciparum growth inhibition at 96 hour, primary screen for plastid delayed-death inhibitors; Potency, µM (series often up to 28.7 µM), most hits filed as inhibitors; AID 504834; hit rate 6.9% among 320,000; P. falciparum luciferase reporter growth, 96 h
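Plates of compound plus infected erythrocytes (2% hematocrit, 0.05% parasitemia final) incubate 96 hours, 37 C, 5% CO2. Detection reagent added; reduced luminescence from the parasites' luciferase reporter flags inhibition.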
Lassa entry inh – Lassa virus entry inhibition; AID 540256; Potency, µM (top dose mostly 37.9 µM), most hits filed as inhibitors; hit rate 1.2% among 300,000; Lassa virus pseudotype entry inhibition, cell reporter; calls by dose curve; tested in HEK293 cells; further: nearly all actives have a fitted effect of over 50% in size
A number is an active result; i = inactive; ? = inconclusive; nt = no result given; [ ] = dose if it differs, or a comment. Shown are actives, neighbours in structure and some others; about 19% of the full set was active somewhere. Unless noted, the call rests on the fitted dose curve; in most records, active means well fitted inhibition curve with a large enough effect; inconclusive means small, poorly fitted or top-dose-only effect, or another doubt; inactive means no such curve, though single readings can be large or run the other way.

SMILES	Shiga inhibitor	Cycloheximide cs	Marburg entry inh	Pf growth 48h	Pf growth 96h	Lassa entry inh
COc1cccc(C(=S)N2CCOCC2)c1OS(=O)(=O)c1ccc(Cl)cc1	i	i	i	i	i	i
CC(=O)Oc1ccc(/C=C2/CCc3ccccc3C2=O)cc1	i	16.1	nt	i	i	nt
Cc1ccc(CSCC(=O)N2CCCC2)cc1	i	23.7	i	i	?	i
CCc1nnc(NC(=O)c2cc(S(=O)(=O)N3CCCCC3)ccc2N2CCOCC2)s1	i	i	?	i	i	i
O=C(CCC(=O)Nc1ccccc1Cl)NNC(=S)Nc1ccccc1C(F)(F)F	i	i	i	i	2.1µM	i
Cc1ccc(OCC(=O)Nc2cc(C)on2)c([N+](=O)[O-])n1	105	35	?	i	i	?
CCOC(=O)c1[nH]c2ccc(Br)cc2c1NC(=O)CCN1CCCCC1	i	i	i	?	?	nt
O=C(CN1CCc2ccccc21)Nc1ccc2c(c1)OCO2	i	i	i	i	nt	i
COc1ccc(CCNC(=O)c2ccc([N+](=O)[O-])cc2)cc1	i	i	i	i	i	i
CCOC(=O)CSc1nc2cc3c(cc2cc1C#N)OCO3	182	i	i	i	i	?
Cc1ccc(C)c(C(=O)OCC(=O)Nc2ccc(N3CCOCC3)cc2)c1	i	i	?	i	i	?
CCn1c(SCC(=O)c2cc(C)n(CC3CCCO3)c2C)nc2ccccc21 (stereo unspecified)	i	37	i	?	i	i
Cc1cc(=O)[nH]c(N/N=C/c2cc(C)n(-c3ccccc3)c2C)n1	95	34	?	?	?	?
CC1CCN(C2=NC(=O)/C(=C/c3cccc(O)c3)S2)CC1	i	i	i	i[0.00184 µM]	i	i
Cc1ccc(C(C)C)c(OCCn2ccnc2C)c1	nt	i	i	?	11.7µM	i
CC1(C)CC(=O)C2=C(C1)OC(N)=C(C#N)C2c1cn(-c2ccccc2)nc1-c1ccccc1 (stereo unspecified)	i	18.0	i	i	?	i
CCC(=O)NCCc1nc2cc(NC(=O)c3ccc(Cl)cc3)ccc2n1C	64	52	?	i	i	?
CCc1ccc(N(CC(=O)NC2CCCC2)C(=O)CCC(=O)Nc2cc(C)on2)cc1	i	i	i	?	?	i
c1ccc(CSc2ncn(-c3ccccc3)n2)cc1	105	46	?	i	i	i
COC(=O)C1=NN(c2ccc(C)cc2)C2(S1)SC(C(C)=O)=C(C)N2c1ccccc1 (stereo unspecified)	i	i	i	10µM	nt	i
COc1cc(/C=C/c2nc3ccccc3c(=O)[nH]2)cc(Cl)c1O	i	i	i	i	?	nt
O=C(CSc1nnc(-c2c[nH]c3ccccc23)o1)N(Cc1ccccc1)c1ccc(F)cc1	i	i	18µM	7.4µM	?	?
Cc1ccc(C(=O)NC(=S)Nc2ccccc2C(F)(F)F)cc1C	37	16	i	?	?	i
Cc1cc(C(=O)N/N=C/c2ccc(N(C)C)o2)cs1	i	i	nt	i	i	nt
O=C1c2ccccc2C(Nc2ccc3c(c2)OCO3)N1Cc1ccc2c(c1)OCO2 (stereo unspecified)	i	38	i	9.3µM	3.3µM	i
SMILES	Shiga inhibitor	Cycloheximide cs	Marburg entry inh	Pf growth 48h	Pf growth 96h	Lassa entry inh
Cn1cnnc1SCC(=O)Nc1ccc2nc(SCc3ccccc3F)sc2c1	165	50	i	i	nt	i
O=C(c1cc(S(=O)(=O)N2CCCCC2)ccc1F)N1CCCCC1	i	i	i	2.3µM	?	i
COc1cccc(C(=O)Nc2cc3c(cc2C(C)=O)OCCO3)c1	i	i	?	i	10µM	i
COc1c(OC(C)=O)ccc(/C=C/c2ccc3cccc(OCc4ccccc4)c3n2)c1[N+](=O)[O-]	53	35	?	1.9µM	?	?
CCC(c1nnnn1CCOC)N(Cc1cc2c(C)cc(C)cc2[nH]c1=O)CC1CCCO1 (stereo unspecified)	i	i	i	?	?	?
COc1ccc2cc(/C(C)=N/NC(=S)Nc3cc(S(=O)(=O)N4CCOCC4)ccc3N3CCOCC3)ccc2c1	i	20.5	nt	1.47µM	?	nt
N=C1C(c2nc3ccccc3s2)=C(O)CN1CCCO	i	i	i	i	nt	?
Cc1ccc(CSc2nnc(-c3ccc4c(c3)OCO4)o2)cc1	i	i	i	nt	i	i
COc1ccnc(Oc2ccc(F)cc2)c1C#N	i	i	i	i	i	i
c1ccc(Cc2nnc3sc(C4COc5ccccc5O4)nn23)cc1 (stereo unspecified)	i	i	i	i	?	i
C(=N\NC1=Nc2cccc3cccc1c23)/c1ccccn1	97	53	nt	?	?	nt
CCOc1ccc(-n2c(C)c(C(C)=O)c3cc(OCC(N)=O)ccc32)cc1	i	i	i	13µM	i	i
CN1CCN(C(=S)NC(=O)/C=C/c2ccccc2Cl)CC1	i	i	i	i	i	i
CCOc1cc(/C=N/NC(=O)c2c(-c3ccccc3)noc2C)ccc1O	i	i	nt	i	?	nt
O=C(COC(=O)c1ccccc1Nc1ccc(SC(F)F)cc1)NC1CC1	75	73	?	?	i	i
CCCCOc1ccc(CNC(=O)NS(=O)(=O)c2ccc(OCC)cc2)cc1	i	i	i	i	nt	i
COc1cccc(NC(=O)CN2C(=O)c3cccnc3Oc3ccc(Cl)cc32)c1	i	i	nt	13.1µM	i	i
CC(C)(C)c1sc(N)nc1-c1ccccc1	nt	nt	i	nt	nt	i
C#CCOc1ccccc1CNC1CCN(Cc2ccccc2)CC1	i	i	nt	9.28µM	13.1µM	nt
CN(C)c1cccc(C(=O)Nc2ccc(N3CCOCC3)cc2)c1	i	23.2	?	i	nt	i
CC(=O)N1CCC(N2CCN(c3ccccc3F)CC2)CC1	i	i	i	i	i	?
COCCCN(C(=O)c1ccccc1)c1nc(-c2ccc(OC)cc2)cs1	i	i	nt	?	?	nt
CCCCOc1ccc(CN2CCN(CC)CC2)cc1	i	i	i	nt	?	i
CN(C)c1ccc(N=c2sc3ccccc3n2C)cc1	88.9	54.1	?	nt	?	i
CCOC(=O)C(N)CSC1CC(=O)N(c2ccc(C(=O)OC)cc2)C1=O (stereo unspecified)	i	i	i	i	5.2µM	i
Fc1ccc2nc(Nc3nc4c(F)cc(F)cc4s3)sc2c1	i	i	?	i	10µM	i
COCCNC(=O)C/C(C)=N/NC(=O)C(=O)NC1CCCCC1	i	i	?	i	i	i
CCC1C(=O)NCCN1C(=O)CCc1nnc(CCc2ccc(OC)cc2)o1 (stereo unspecified)	i	i	?	i	i	i
